# miR-21 act: qHTS Assay for Modulators of miRNAs and/orActivators of miR-21. HeLa miR-21 FLuc reporter, luciferase, 48 h. Potency, µM (top dose mostly 38.3 µM), usual class: activators. 340,000 tested, under 10 active;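 further: miR-21 action dims this reporter so a rising signal means less miR-21 action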
#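 Luminescence from a firefly luciferase reporter carrying a miR-21 binding site downstream, stably expressed under a CMV promoter in HeLa cells that make miR-21 endogenously, reports miRNA modulation after 48 h compound exposure up to approximately 40uM final.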
# Sfp PPTase inh: qHTS Assay for Inhibitors of Bacillus subtilis Sfp phosphopantetheinyl transferase (PPTase); 4'-phosphopantetheinyl transferase ffp (Bacillus subtilis), Q9F4F7; Biochemical Sfp PPTase activity, qHTS; Potency, µM, usual class: inhibitors; 3.5% of 310,000 active;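 further: the enzyme is Sfp with the accession as filed and its product quenches rhodamine fluorescence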
#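 Sfp 15 nM + cpd, 15 min RT; start w/ rhodamine-CoA 5 uM, BHQ-2-YbbR 12.5 uM (final); 50 mM Hepes pH 7.6, 10 mM MgCl2, 0.01% NP-40, 0.01% BSA; read 525/598 nm at 0 and 30 min.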
# KDM4E inh: qHTS Assay for Inhibitors of Human Jumonji Domain Containing 2E (JMJD2E). 1.6% of 230,000 active. Potency, µM (doses to about 57.1 µM), hits mostly inhibitors. JMJD2E catalytic domain, FDH-coupled NADH fluorescence (FDH is formaldehyde dehydrogenase); further: nearly all actives have a fitted effect of over 50% in size
# Lamin A splicing: qHTS Assay for Modulators of Lamin A Splicing. HeLa LMNA splicing GFP/RFP minigene ratio, 48 h. Potency, µM (highest dose often 46.1 µM), most hits filed as inhibitors. 0.01% of 200,000 active; active means well fitted inhibition curve with a large enough effect in the signal ratio, with a control signal flat, not every such curve was filed as active; inconclusive means small, poorly fitted or top-dose-only effect, or effect the other way, or a change in a side signal; the % refers to the signal ratio
#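 S3 HeLa stable clones carrying a lamin A-EGFP splicing minigene plus DsRed2 were seeded at 600 cells/well in Opti-MEM with 2% FBS, pin-dosed and incubated 48 h at 37°C. Acumen cytometry (488 nm) gave the GFP/RFP total-intensity ratio.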
# G9a block: qHTS Assay for Inhibitors of Histone Lysine Methyltransferase G9a; 8.8% of 350,000 active; Potency, µM (titrated, usually from 102 µM), usual class: inhibitors; G9a H3K9 monomethylation, AlphaScreen, 2 h; Histone-lysine N-methyltransferase EHMT2 (Homo sapiens), Q96KQ7; further: nearly all actives have a fitted effect of over 75% in size
# Target sequence (Q96KQ7 913-1193 limits assumed): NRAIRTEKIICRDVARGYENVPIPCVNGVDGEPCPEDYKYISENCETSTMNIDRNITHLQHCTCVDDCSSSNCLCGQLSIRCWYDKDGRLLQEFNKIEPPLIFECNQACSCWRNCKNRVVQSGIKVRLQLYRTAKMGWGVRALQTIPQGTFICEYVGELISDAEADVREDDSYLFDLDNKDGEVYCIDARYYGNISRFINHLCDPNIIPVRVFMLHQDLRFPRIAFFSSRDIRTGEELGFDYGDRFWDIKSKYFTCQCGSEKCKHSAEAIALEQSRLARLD
#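 Methyltransferase reactions run at room temperature for 2 h (20 nM enzyme, 500 nM biotin-H3K9 peptide, 20 uM SAM) after a 15 min compound preincubation; product detected by AlphaScreen beads and anti-H3K9me1 antibody.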
# ALDH1A1 block: qHTS Assay for Inhibitors of Aldehyde Dehydrogenase 1 (ALDH1A1); Aldehyde dehydrogenase 1A1 (Homo sapiens), P00352; Purified ALDH1A1, NADH fluorescence, propionaldehyde substrate; Potency, µM (top dose mostly 75.3 µM), hits mostly inhibitors; 7.3% of 220,000 active; AID 1030, 2008; active means well fitted inhibition curve with a large enough effect, not every such curve was filed as active; inconclusive means small, poorly fitted or top-dose-only effect, or another doubt; inactive means no such curve, though single readings can be large or run the other way
# Numbers stand for hits; – = inactive; ? = inconclusive; · = no result shown; [ ] = dose if it differs, or a comment. Rows were chosen to be rich in hits. Some 13% of all compounds tested hit in one or more screens of this group. Unless noted, the call rests on the fitted dose curve; in most records, active means well fitted curve in the direction sought with a large enough effect; inconclusive means small, poorly fitted or top-dose-only effect, or another doubt; inactive means no such curve, though single readings can be large; an effect the other way counts as inactive or inconclusive.
SMILES,miR-21 act,Sfp PPTase inh,KDM4E inh,Lamin A splicing,G9a block,ALDH1A1 block
COc1ccc(CCNc2oc(COc3ccccc3F)nc2C#N)cc1OC,–,–,–,?,45µM,?
C/C(=N\Nc1ccc(F)cc1F)c1ccccc1O,–,–,–,·,14µM,?
COc1ccc(N2C(=O)c3ccccc3C2=O)cc1,–,–,–,–,–[12.7 µM],–
CCOC(=O)c1ccccc1NS(=O)(=O)c1ccc(S(=O)(=O)N2CCCC2)cc1,–,–,?,?,–[2.33 µM],22µM
Cc1ccc(C)c(S(=O)(=O)N2C(=S)NC(=O)C2CC(C)C)c1 (stereo not drawn),–,–,–,–,?,–
CCC(C)NCCOCCOc1ccc(Cl)c(C)c1C (stereo not drawn),–,–,?,–,?,–
Cc1cc(C)cc(NC(=O)Cn2cc3c(n2)CCCCC3)c1,–,–,–,–,?,–
Cc1ccc(C(=O)O)cc1-c1ccc(/C=C2/NC(=O)N(c3ccccc3)C2=O)o1,–,22µM,?,–,10µM,?
Cc1ccccc1CN1CCN(c2nc3ccccc3s2)CC1,–,–,·,·,–,·
Cc1ccc(NC(=O)C2CCCN(c3nnc(-n4c(C)ccc4C)s3)C2)c(C)c1 (stereo not drawn),–,·,·,·,–,·
COc1ccc(NS(=O)(=O)c2ccc(SC)cc2)cc1,–,–,–,–,–[12.7 µM],0.16µM
O=C(CCl)NCCN1C(=O)S/C(=C\c2cccnc2)C1=O,–,–,–,·,?,1.6µM
Cc1cc(-c2ccccc2)nc(N/N=C/c2ccco2)n1,–,–,–,–,·,–
COc1ccc(C(c2nnnn2CCc2ccccc2)N2CCN(C3CCCC3)CC2)cc1OC (stereo not drawn),–,–,–,–,50µM,–
CCCCn1c(N)c(N(CC)C(=O)c2ccc(C#N)cc2)c(=O)[nH]c1=O,–,–,·,·,50µM,·
O=C(C1CCN(S(=O)(=O)c2ccc(Br)s2)CC1)N1CCN(c2cccc(Cl)c2)CC1,–,·,·,·,–,·
CCN(CC)CCCNc1cc(-c2ccccc2)nc(C)n1,–,·,·,–,–,·
Cc1ccc2nc(N3CCN(c4cccc(C)c4C)CC3)c3nnnn3c2c1,–,–,3.5µM,–,–,–
COC(=O)Cn1c(=NC(=O)c2ccc([N+](=O)[O-])s2)sc2cc(Br)ccc21,–,–,–,–,?,8.91µM
Cc1ccccc1N(CC(=O)N/N=C/c1cc(C)n(-c2ccccc2C)c1C)S(C)(=O)=O,–,–,?,–,10µM,4µM
CC1(C)OC(=O)C(=Cc2ccc[nH]2)C(=O)O1,–,–,–,·,–,16µM
COc1ccc(S(=O)(=O)c2c(SC)nn(CC(=O)Nc3cccc(C)c3C)c2N)cc1,–,·,·,·,–,·
COC(=O)C1=C[C@@H](C(=O)OC)C2C3=C(C(=O)[C@]2(C)NC(=O)c2ccccc2)[C@H](C)n2c(=O)n(C)c(=O)n2[C@@H]3C1 (stereo partly drawn),·,–,·,·,·,·
CCOc1ccc2nc(Cl)c(C3CC(c4ccco4)=NN3S(C)(=O)=O)cc2c1 (stereo not drawn),–,–,–,·,·,·
Cc1nc(NC(=O)c2cccc(Cl)c2)sc1C(=O)N1CCCCC1,–,–,?,–,–,?
COc1ccc(NC(=O)CCC(=O)N/N=C/c2ccncc2)cc1,–,–,–,·,22µM,·
COc1cc(/C=N/NC(=O)c2nnn(-c3nonc3N)c2-c2cccs2)ccc1O,–,–,·,·,–,·
COC(=O)c1ccc(CSc2ccc3nnc(-c4cccc(F)c4)n3n2)o1,–,50µM,?,–,18µM,?
CCC(C)(C)C1CCc2c(sc(NC(=O)C3c4ccccc4Oc4ccccc43)c2C(N)=O)C1 (stereo not drawn),–,·,·,·,–,·
Cc1cc(C)cc(-n2c(C)cc(/C=N\NC(=O)COc3cccc4cccnc34)c2C)c1,–,–,?,–,45µM,–
